Assay [1] is described as follows: Primary qHTS for inhibitors of SARS-S pseudo-typed particle cell entry (AID 1479145). Also: nearly all actives have a fitted effect of over 45% in size. Also: potency is read from the fitted curve at half-maximal effect. The settings on record: SARS-S pseudotyped particle cell entry, luciferase reporter; series mostly up to 57.1 µM.
The nature of assay [2]: Primary qHTS for Huh7 cytotoxicity: counterscreen for inhibitors of MERS-S pseudotyped particle cell entry (AID 1479147). Particulars: cell viability read-out; series mostly up to 57.1 µM. On the technique in general: Quantitative high-throughput screening tests each substance at several concentrations.
The nature of assay [3]: Primary qHTS for inhibitors of MERS-S pseudo-typed particle cell entry (AID 1479149). Also: nearly all actives have a fitted effect of over 60% in size. The settings on record: MERS-S pseudotyped particle entry, luciferase; series mostly up to 57.1 µM.
Assay [4] is described as follows: Primary qHTS for Vero E6 cytotoxicity: counterscreen for inhibitors of SARS-S pseudo-typed particle cell entry (AID 1479150). Particulars: cell viability; series mostly up to 57.1 µM.

Here are results for 36 compounds from PubChem BioAssay (NCATS).

Records with an inconclusive call do not appear. Values without a mark were called inactive. Activity calls are given as the source filed them. Calls follow the shape of the full dose curve.
% is scaled to controls: 0 for no effect and ±100 for the full control effect.

Regarding `S=c1nc[nH]c2nc[nH]c12`, the Potency result in assay [1], in assay [2], in assay [3] and in assay [4] was “inactive” each time.

On to `CCC1(C)CC(=O)NC1=O` (centres undefined), for which the Potency result in assay [1], in assay [2], in assay [3] and in assay [4] was “inactive” throughout.

For the compound `O=c1oc2ccccc2c(O)c1Cc1c(O)c2ccccc2oc1=O`, the Potency entry in assay [1], in assay [2], in assay [3] and in assay [4] was “inactive” in each case.

Regarding `O=c1[nH]c(=O)n([C@H]2O[C@H](CO)[C@@H](O)[C@@H]2O)cc1/C=C\Br`, the Potency entry in assay [1], in assay [2], in assay [3] and in assay [4] was “inactive” throughout.

In the case of `CCOC(=O)O[C@]1(C(=O)OCCl)CC[C@H]2[C@@H]3CCC4=CC(=O)C=C[C@]4(C)[C@H]3[C@@H](O)C[C@@]21C`, the Potency entry in assay [1], in assay [2], in assay [3] and in assay [4] was “inactive” in each case.

As for `C[C@@H]1[C@H](O)[C@@H](C)/C=C/C=C\C=C\C=C\C=C\C=C\C=C\[C@H](O[C@@H]2O[C@H](C)[C@@H](O)[C@H](N)[C@@H]2O)C[C@@H]2O[C@](O)(C[C@@H](O)C[C@@H](O)[C@H](O)CC[C@@H](O)C[C@@H](O)CC(=O)O[C@H]1C)C[C@H](O)[C@H]2C(=O)O` (stereo in doubt), the Potency entry in assay [1], in assay [2], in assay [3] and in assay [4] was “inactive” in each case.

Turning to `CCCCCCCCCCCCOCCO`, the Potency result in assay [1], in assay [2], in assay [3] and in assay [4] was “inactive” in each case.

On to `Cc1ncc(CO)c(CO)c1O`, for which the Potency result in assay [1], in assay [2], in assay [3] and in assay [4] was “inactive” in each case.

Regarding `CCCc1c2oc(C(=O)O)cc(=O)c2cc2c(=O)cc(C(=O)O)n(CC)c12`, the Potency entry in assay [1], in assay [2], in assay [3] and in assay [4] was “inactive” in each case.

As for `O=C(O)CCC(=O)O`, the Potency entry in assay [1], in assay [2], in assay [3] and in assay [4] was “inactive” in each case.

Take `Nc1ccn([C@@H]2CS[C@H](CO)O2)c(=O)n1`: the Potency result in assay [1], in assay [2], in assay [3] and in assay [4] was “inactive” in each case.

As to `CCCCCCCN(CC)CCCC(O)c1ccc(NS(C)(=O)=O)cc1` (centres undefined), the Potency entry in assay [1], in assay [2], in assay [3] and in assay [4] was “inactive” each time.

As to `CC1CC(OC(=O)c2ccccc2O)CC(C)(C)C1` (centres undefined), the Potency result in assay [1], in assay [2], in assay [3] and in assay [4] was “inactive” in each case.

Turning to `C[C@]12C=CC(=O)C=C1[C@@H](F)C[C@@H]1[C@@H]2[C@@H](O)C[C@@]2(C)[C@H]1CC[C@]2(O)C(=O)CO`, the Potency entry in assay [1], in assay [2], in assay [3] and in assay [4] was “inactive” throughout.

For `O=C(O)c1cc(N=Nc2ccc(O)c(C(=O)O)c2)ccc1O`, the Potency result in assay [1], in assay [2], in assay [3] and in assay [4] was “inactive” in each case.

Turning to `COc1cc2c(Nc3ccc(Br)cc3F)ncnc2cc1OCC1CCN(C)CC1`, the Potency entry in assay [1], in assay [2], in assay [3] and in assay [4] was “inactive” in each case.

On to `CCOC(=O)c1ccc(N)cc1`, for which the Potency result in assay [1], in assay [2], in assay [3] and in assay [4] was “inactive” in each case.

With `O=C(c1ccccc1)C(O)c1ccccc1` (centres undefined), the Potency entry in assay [1], in assay [2], in assay [3] and in assay [4] was “inactive” in each case.

On to `CCCN1CCCC[C@H]1C(=O)Nc1c(C)cccc1C`, for which the Potency entry in assay [1], in assay [2], in assay [3] and in assay [4] was “inactive” each time.

As to `CN1C(C(=O)Nc2ccccn2)=C(O)c2ccccc2S1(=O)=O`, the Potency entry in assay [1], in assay [2], in assay [3] and in assay [4] was “inactive” throughout.

On to `CCOC(=O)Oc1ccc(CCNC(=O)[C@H](CCSC)NC(C)=O)cc1OC(=O)OCC`, for which the Potency result in assay [1], in assay [2], in assay [3] and in assay [4] was “inactive” each time.

In the case of `S=P(N1CC1)(N1CC1)N1CC1`, the outcome in assay [1] is “inactive [at 0.573 µM]”. Also, the activity change, negative = cytotoxicity is -8.32% [at 0.573 µM] in assay [2] and -9.38% [at 0.573 µM] in assay [4]. Further, the activity change, negative = inhibition in assay [3] is 3.72% [at 0.573 µM].

Turning to `CCOc1cc(CC(=O)N[C@@H](CC(C)C)c2ccccc2N2CCCCC2)ccc1C(=O)O`, the Potency entry in assay [1], in assay [2], in assay [3] and in assay [4] was “inactive” throughout.

Consider `CCN(CC)CCNC(=O)c1ccc(N)cc1`, for which the Potency entry in assay [1], in assay [2], in assay [3] and in assay [4] was “inactive” throughout.

Take `CC(=O)NCCCS(=O)(=O)O`: the Potency result in assay [1], in assay [2], in assay [3] and in assay [4] was “inactive” in each case.

As for `NCCS(=O)(=O)O`, the Potency result in assay [1], in assay [2], in assay [3] and in assay [4] was “inactive” each time.

Consider `O=c1[nH]cnc2[nH]ncc12`, for which the Potency result in assay [1], in assay [2], in assay [3] and in assay [4] was “inactive” throughout.

With `CCOC(=O)c1ccc(O)cc1`, the Potency result in assay [1], in assay [2], in assay [3] and in assay [4] was “inactive” throughout.

As for `C[C@]12C=CC(=O)C=C1CC[C@@H]1[C@@H]2C(=O)C[C@@]2(C)[C@H]1CC[C@]2(O)C(=O)CO`, the Potency result in assay [1], in assay [2], in assay [3] and in assay [4] was “inactive” in each case.

With `NCCNCCNCCN`, the Potency entry in assay [1], in assay [2], in assay [3] and in assay [4] was “inactive” throughout.

Turning to `NC(=O)c1ccc([N+](=O)[O-])cc1Cl`, the Potency entry in assay [1], in assay [2], in assay [3] and in assay [4] was “inactive” each time.

`O=C1CC[C@H](C(=O)N2CCCCC2)N1`: the Potency entry in assay [1], in assay [2], in assay [3] and in assay [4] was “inactive” in each case.

For the compound `CC(=O)OCC1=C(C(=O)O)N2C(=O)[C@@H](NC(=O)Cc3cccs3)[C@H]2SC1`, the Potency result in assay [1], in assay [2], in assay [3] and in assay [4] was “inactive” in each case.

Consider `Cc1cc(NS(=O)(=O)c2ccc(N)cc2)no1`, for which the Potency entry in assay [1], in assay [2], in assay [3] and in assay [4] was “inactive” each time.

Take `O=C(O)[C@@H](O)[C@H](O)[C@H](O)[C@@H](O)C(=O)O`: the Potency result in assay [1], in assay [2], in assay [3] and in assay [4] was “inactive” each time.

Take `CCCCCCCCCCCCCCCCOP(=O)([O-])OCC[N+](C)(C)C`: the Potency in assay [1] is 14.1 µM (active). The Potency entry in assay [2], in assay [3] and in assay [4] was “inactive” in each case.
